# POLB inh: qHTS Assay for Inhibitors of DNA Polymerase Beta; P06746; Pol beta primer extension/strand displacement, fluorescence kinetic; Potency, µM (top dose mostly 114 µM), for the others: top-dose activity change, negative = inhibition, usual class: inhibitors; 1.3% of 340,000 active; AID 485314, 2010; note: % is set by controls: 0 for no effect and ±100 for the full control effect
#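 10 nM enzyme + cpd, 15 min RT; start with substrate 50 nM final; read 0 min and after 10 min RT. Corrected, normalized data; 4-parameter Hill curve fit.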
# POLI inh: qHTS for Inhibitors of Polymerase Iota; AID 588590, 2011; 1% of 390,000 active; Pol iota fluorescent replication assay, 10 min; Potency, µM (titrated, usually from 115 µM), inactives show top-dose activity, negative = inhibition, actives largely listed as inhibitors; DNA polymerase iota (Homo sapiens), Q9UNA4
#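 Fluorescent replication assay read twice, at 0 min and 10 min after adding 50 nM (final) substrate. Enzyme (10 nM) and compounds were first incubated 15 min at room temperature; enzyme-free buffer wells were negative controls.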
# POLH inh: qHTS for Inhibitors of Polymerase Eta; DNA polymerase eta (Homo sapiens), Q9Y253; recombinant Pol eta, fluorescent DNA replication assay; Potency, µM (series often up to 114 µM), for inactives: at the highest dose activity change, negative = inhibition, usual class: inhibitors; 1.2% of 390,000 active; AID 588591, 2011; note: % is set by controls: 0 for no effect and ±100 for the full control effect
#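 Fluorescent replication assay: 50 nM final substrate added after a 15 min room-temperature compound preincubation with 10 nM enzyme. Signal taken at 0 min and again at 10 min.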
# GCN5L2 inh: qHTS Assay for Inhibitors of GCN5L2; Histone acetyltransferase KAT2A (Homo sapiens), Q92830; GCN5L2 HAT assay, ThioGlo1 CoA-SH fluorescence; Potency, µM (highest dose often 58.9 µM), for inactives: at the highest dose activity change, negative = inhibition, hits mostly inhibitors; 0.21% of 390,000 active; AID 504327, 2011; note: % is set by controls: 0 for no effect and ±100 for the full control effect
#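 Free CoA generated was detected with ThioGlo1 (50uM) fluorescence at Ex340nm/Em540nm, read immediately and after 20 min at room temperature. Enzyme, 20 nM in HEPES pH 7.5 buffer, saw compounds 15 min before adding 75uM H3(1-25) peptide and 70uM acetyl-CoA.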
# POLK inh: qHTS for Inhibitors of Polymerase Kappa; DNA polymerase kappa (Homo sapiens), Q9UBT6; purified Pol kappa, fluorescent DNA synthesis assay, 10 min; Potency, µM (series often up to 107 µM), without a hit: at the highest dose activity, negative = inhibition, hits mostly inhibitors; 0.53% of 400,000 active; note: % is set by controls: 0 for no effect and ±100 for the full control effect
#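 Here, compound and 10 nM enzyme are combined for 15 min at room temperature; adding 50 nM substrate (final) starts DNA synthesis, tracked by fluorescence at 0 and 10 min against buffer-only wells.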
# GLS inh: qHTS for Inhibitors of Glutaminase (GLS); GLS enzymatic activity, qHTS titration; Potency, µM (series often up to 45.5 µM), without a hit: at the highest dose activity change, negative = inhibition, hits mostly inhibitors; 0.21% of 410,000 active; note: % is set by controls: 0 for no effect and ±100 for the full control effect
# Target sequence (O94925 whole entry, looked up): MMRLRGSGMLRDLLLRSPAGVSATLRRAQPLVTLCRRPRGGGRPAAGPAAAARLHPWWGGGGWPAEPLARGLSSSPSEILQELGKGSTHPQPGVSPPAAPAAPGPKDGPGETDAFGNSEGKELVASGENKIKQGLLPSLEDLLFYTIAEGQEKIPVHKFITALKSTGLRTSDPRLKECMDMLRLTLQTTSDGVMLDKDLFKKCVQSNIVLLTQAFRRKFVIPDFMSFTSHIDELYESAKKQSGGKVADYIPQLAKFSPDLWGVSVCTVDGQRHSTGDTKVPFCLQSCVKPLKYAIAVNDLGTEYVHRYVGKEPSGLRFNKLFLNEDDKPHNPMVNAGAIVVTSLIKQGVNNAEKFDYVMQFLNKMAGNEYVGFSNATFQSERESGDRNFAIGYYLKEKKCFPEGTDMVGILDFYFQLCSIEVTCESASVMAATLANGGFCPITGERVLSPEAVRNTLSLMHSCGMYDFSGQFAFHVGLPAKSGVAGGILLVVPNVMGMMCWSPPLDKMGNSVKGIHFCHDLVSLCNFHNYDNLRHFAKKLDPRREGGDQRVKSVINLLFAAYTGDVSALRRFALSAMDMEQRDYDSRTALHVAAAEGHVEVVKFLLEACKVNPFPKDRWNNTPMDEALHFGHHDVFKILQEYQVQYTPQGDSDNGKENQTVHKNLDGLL
#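 Compounds were pin-transferred onto hKGA, after which L-glutamine (1 mM solution) and a detection mix of glutamate oxidase, HRP and Amplex Red were added. Initial and 30 min RT fluorescence reads were collected.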
# * hit, by the source's call; ? = inconclusive; / = no result shown; ! = repeats disagree; [ ] = remark or other dose. Shown are actives, neighbours in structure and some others; about 2.4% of the full set was active somewhere. Calls come from the whole dose curve; as a rule, active = well fitted inhibition curve with a large enough effect; inconclusive = small, poorly fitted or top-dose-only effect, or another doubt; inactive = no such curve, though single readings can be large or run the other way. Potency is the fitted concentration of half-maximal effect.
SMILES,POLB inh,POLI inh,POLH inh,GCN5L2 inh,POLK inh,GLS inh
COc1cccc(C2(O)CC(C(F)(F)F)=NN2C(=O)c2ccccn2)c1 (stereo not given),0%,12%,-5%,25µM*,-11%,25%
O=C(COc1ccccc1C(=O)OCC(=O)Nc1cccc2ccccc12)Nc1ccc(Br)cc1,/,10%,/,/,8%,/
Cc1cc2c(cc1C)N[C@]1(C[C@H]3CCCC(=O)N4CC[C@@H](C1)[C@@H]34)C(=NCc1ccccc1)N2,/,27%,/,/,4%,/
O=C(Nc1nnc(S(=O)(=O)N2CCCCCC2)s1)c1ccc(Br)cc1,15%,-18%,-4%,-5%,-12%,-1%
COc1ccc(NC(=O)CSc2nc3c(c(=O)[nH]2)CN(Cc2ccccc2)CC3)cc1Cl,-1%,34%,-9%,-5%,-12%,-9%
CCOC(=O)c1nn(-c2ccc(C)cc2)c(C)c1C(C)=O,77%,9%,12%,/,3%,3%
COc1ccc(-c2cnc(C)o2)cc1S(=O)(=O)Nc1ccc(C)c(N(C)C)c1,?,-15%,?,19%,-2%[60.1 µM],17%
C=CCn1c(SCc2cc(=O)n3ccsc3n2)nc2sc(C)c(C)c2c1=O,50µM*,32µM*,?,-4%,-42%,-3%
O=C(Cc1cnn(-c2ccccc2)c1)c1ccc(O)c(O)c1O,?,?,?,-7%,2.5µM*,5%
CC1=C(C(=O)O)N2C(=O)C(NC(=O)c3ccn(C)n3)C2SC1 (stereo not given),?,-2%,-17%,-8%,-14%,-5%
Cn1cc(S(C)=O)c(=O)c2ccc(F)cc21 (stereo not given),/,/,/,/,/,-1%
COc1cc(NC(=O)CSc2ccc(-c3ccco3)nn2)cc(OC)c1,?,50µM*,-17%,-2%,-33%,0%
CCCCc1nc2sc3c(SCC(=O)NCc4ccco4)ncnc3c2c2c1CCC2,?,-15%,22µM*,-4%,-21%,-17%
CC(=O)c1ccc(/C=C/c2nc3ccccc3n2C)o1,3%,21%,8%,11µM*,-19%,-1%
Cc1ccc(N(C)C(=O)Cn2nc(Cc3ccncc3)c3ccccc3c2=O)cc1C,33%,20%,-2%,-1%,1%,-4%
Cc1ccc2c(CC(=O)OCc3cc(=O)n4c(n3)sc3ccccc34)coc2c1,10µM*,?,10µM*,-14%,?,-23%
Cc1cnc(C(=O)OCC(=O)Nc2sc3c(c2C#N)CCC3)cn1,/,?,22µM*,-9%,-24%,4%
CC(C)CC(C(=O)Nc1oc(-c2ccco2)c(-c2ccco2)c1C#N)N1C(=O)c2ccccc2C1=O (stereo not given),32µM*,?,20µM*,-21%,?,-5%
CCn1c(C)cc(/C=C2\NC(=O)N(CC(=O)Nc3ccc(F)cc3)C2=O)c1C,1%,62%,-22%,-9%,-6%,-18%
CC1C/C(=N\NC(N)=S)c2cc(Cl)ccc2S1 (stereo not given),6%,79µM*,-9%,-6%,-8%,-4%
CCOc1ccc(NC(=O)CNC(=O)c2nn(-c3ccc(OC)c(OC)c3)c(=O)c3ccccc23)cc1,-25%,?,-28%,-4%,-1%,31%
CCN(CC)c1ccc2c(-c3ccc(S(=O)(=O)O)cc3S(=O)(=O)[O-])c3ccc(=[N+](CC)CC)cc-3oc2c1,5µM*,/,/,?,?,?
COc1cc(/C=N\NC(=O)c2ccc(C)nc2)ccc1OC(=O)c1ccc2c(c1)OCO2,20µM*,-12%,?,-4%,3%,-3%
Cc1ccccc1-c1noc(CSc2nc(-c3ccc(F)cc3)cc(=O)[nH]2)n1,-18%,?,-6%,-6%,-11%[60.1 µM],-11%
CCc1ccc(NC(=O)C2CCN(S(=O)(=O)c3ccc4c(c3)NC(=O)C(C)S4)CC2)cc1 (stereo not given),?,79µM*,0%,-14%,-19%,0%
SMILES,POLB inh,POLI inh,POLH inh,GCN5L2 inh,POLK inh,GLS inh
COC1=C(OC)C(=O)C(Sc2ccc3ccccc3c2)=CC1=O,/,?,-20%,/,-8%,10µM*
O=C(N/N=C/c1ccc(O)c(O)c1)c1cccc(S(=O)(=O)N2CCCCC2)c1,5%,30%,-8%,-1%,-4%,7.1µM*
Cc1[nH]c2ccccc2c1C(=O)COC(=O)c1ccccc1SCC(=O)N1CCCC1,/,-16%,/,/,3%,/
CCOC(=O)c1[nH]c(C)c(C(=O)Nc2ccccc2F)c1C,-24%,-18%,25µM*,-8%,-5%,?
O=C(/C=C/c1ccc(Br)cc1)NC(=O)c1ccccc1O,32µM*,56%,-18%,-16%,0%,4%
O=C(NNC(=O)C1[C@H]2CCCC[C@@H]12)c1ccc(=O)oc1 (stereo not given in full),79µM*,22µM*,?,?,?,6%
COc1ccc(-n2c(SCC(=O)NCc3ccco3)nc3sc4c(c3c2=O)CCN(C)C4)cc1,?,32µM*,?,3%,-24%,?
CCC(NC(=O)CCc1c(C)c2cc3c(C)c(C)oc3cc2oc1=O)C(=O)N[C@@H](Cc1ccccc1)C(=O)O (stereo not given in full),32µM*,8%,?,-14%,12%,2%
COc1cccc2c1C(=N)c1c(O)c3c(c(O)c1C2=O)CC(O)(C(C)=O)CC3OC1CC(N)C(O)C(C)O1 (stereo not given),/,?,?,/,?,36%
CCOC(=O)[C@H](CCc1ccccc1)N[C@@H](C)C(=O)N1C(=O)N(C)C[C@H]1C(=O)O,/,/,/,-3%,4%[19.4 µM],18%
COc1cc(SC#N)ccc1N=Cc1c(C)[nH]n(-c2cccc3ccccc23)c1=O,9%,13µM*,-15%,?,-11%,-12%
CC1(C)Nc2cccc3c(N=Nc4ccc(N=Nc5ccccc5)c5ccccc45)ccc(c23)N1,/,34%,/,/,-21%,/
COc1ccc2nc(-c3ccccc3)cc(C(=O)OCC(=O)N3CC(C)OC(C)C3)c2c1 (stereo not given),/,?,79µM*,-12%,-26%,-3%
COCCn1c(C)cc(C(=O)COC(=O)c2cccc(O)c2)c1C,8%,-2%,2%,17%,0%,12%
C/C(=N\NC(=O)c1cccc(N/N=C(\C)c2ccco2)c1)c1ccco1,-1%,45µM*,22µM*,-19%,89µM*,2%
CC[C@H](C)[C@H](NC(=O)[C@H](Cc1ccccc1)NC(=O)[C@H](C)NC(=O)[C@H](CC(=O)O)NC(=O)[C@H](CCCCN)NC(=O)[C@H](CO)NC(=O)[C@@H]1CCCN1C(=O)[C@@H]1CCC(=O)N1)C(=O)NCC(=O)N[C@@H](CC(C)C)C(=O)N[C@@H](CCSC)C(N)=O,/,/,/,0%,19%[60.1 µM],/
COc1ccc(/C=C/C(=O)c2ccc(OC)cc2OC)c(OC)c1,-20%,-9%,-14%,-6%,-6%,6%

# Screens: PubChem BioAssay, National Center for Advancing Translational Sciences (NCATS)
